# High-throughput results: PubChem BioAssay, Johns Hopkins Ion Channel Center
# KCNQ2 enhance = potentiators of rat KCNQ2 potassium channel. CHO-K1 KCNQ2, FluxOR thallium flux fluorescence; active compounds read high. hit rate 0.54% among 310,000. O88943. B-score at 10 µM;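 active = fluorescence ratio B-score at least 3 SD of library B-scores, with initial fluorescence B-score within 3 of them, cut at about 5.3 in these data; same plate scores as AID 2156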;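 note: B-score of peak minus minimum over baseline fluorescence ratio after K+ and Tl+ stimulus; positive B-score means potentiation of KCNQ2 with more thallium influx and brighter signal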
# Target sequence (O88943 whole entry, looked up): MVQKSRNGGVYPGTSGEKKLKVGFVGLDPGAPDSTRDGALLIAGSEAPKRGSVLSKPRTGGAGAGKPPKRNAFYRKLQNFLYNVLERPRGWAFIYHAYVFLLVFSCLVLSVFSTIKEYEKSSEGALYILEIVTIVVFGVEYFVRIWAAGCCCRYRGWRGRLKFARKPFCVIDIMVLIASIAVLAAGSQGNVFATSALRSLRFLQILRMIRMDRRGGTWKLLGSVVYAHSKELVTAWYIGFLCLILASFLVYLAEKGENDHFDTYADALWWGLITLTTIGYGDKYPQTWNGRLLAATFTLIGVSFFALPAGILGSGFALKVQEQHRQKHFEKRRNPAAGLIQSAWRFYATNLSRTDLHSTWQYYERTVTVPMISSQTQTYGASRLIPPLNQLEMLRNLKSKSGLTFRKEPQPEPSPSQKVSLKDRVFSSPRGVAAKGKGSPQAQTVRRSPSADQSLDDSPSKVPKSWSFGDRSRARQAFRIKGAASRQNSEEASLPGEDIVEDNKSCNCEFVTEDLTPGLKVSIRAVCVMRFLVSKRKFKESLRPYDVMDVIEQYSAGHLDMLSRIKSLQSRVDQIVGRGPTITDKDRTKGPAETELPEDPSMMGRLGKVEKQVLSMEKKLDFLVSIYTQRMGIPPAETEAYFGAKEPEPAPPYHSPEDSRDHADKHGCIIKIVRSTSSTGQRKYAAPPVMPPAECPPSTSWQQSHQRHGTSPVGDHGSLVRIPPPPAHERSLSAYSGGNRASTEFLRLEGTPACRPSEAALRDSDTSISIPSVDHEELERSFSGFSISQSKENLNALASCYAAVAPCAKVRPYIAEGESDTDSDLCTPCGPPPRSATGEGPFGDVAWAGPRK
# KCNQ2 block = KCNQ2 (rat) channel inhibition; O88943; CHO-K1 KCNQ2, FluxOR thallium flux, 20 min; active compounds read low; B-score at 10 µM; hit rate 1.1% among 310,000;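 active = fluorescence ratio B-score at most minus 3 library SDs, with starting brightness B-score within 2 library SDs, cut at about -5.5 in these data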
# Numbers stand for hits; - = inactive; . = no result given. Rows were chosen to be rich in hits. Some 1.6% of all compounds tested hit in one or more screens of this group.
SMILES,KCNQ2 enhance,KCNQ2 block
COc1ccc(C(CNC(=O)c2cccc(NS(=O)(=O)c3ccc(Br)cc3)c2)N(C)C)cc1 (centres undefined),.,-
CC(=O)c1ccc(NC(=O)CSc2nc(C3CC3)nc3ccccc23)cc1,-,-
COc1cc(C(=O)Nc2cccc(-c3nnc(-c4ccco4)o3)c2)ccc1OC(C)=O,.,-
Cc1cccc(/C(N)=N/OC(=O)c2cccc3ccccc23)c1,-,-5.7
COc1ccc(S(=O)(=O)N2CCCC2)cc1C(C)C,-,-6.9
Cc1ccccc1OC(=O)n1c(=S)oc2cc(Cl)ccc21,6.9,-
CCn1c(SCC(=O)Nc2oc(-c3ccccc3)c(-c3ccccc3)c2C#N)nnc1-c1cc(OC)cc(OC)c1,.,-
CSc1nc2c(c(C(F)(F)F)n1)CC(C)CC2 (centres undefined),-,-
O=C(Oc1ccccc1)n1c(=S)oc2ccccc21,-,-
Cc1cc(C)nc(N/N=C/C2=C(O)CC(c3ccccc3)CC2=O)n1 (centres undefined),-,-
O=C(OCn1ncc(Br)c(Br)c1=O)c1ccc(F)cc1,-,-5.6
COc1cccc(NC(=O)c2cc3ccccc3o/c2=N\O)c1,.,-
COc1ccc(NC(=O)c2nn(C34CC5CC(CC(C5)C3)C4)cc2[N+](=O)[O-])cc1,-,-
CN(C)C(CNC(=S)Nc1ccc(Cl)cc1)c1cccnc1 (centres undefined),-,-
CCc1ccc(/C=C2/C(=O)N(C)C(=S)N2CC(=O)OC)s1,-,-6
CCCOc1ccc(C(=O)CCNC(Cc2c[nH]c3ccccc23)C(=O)O)cc1 (centres undefined),-,-5.95
CC[C@@H]1CC=C[C@H]2[C@H]1C(=O)N(Cc1ccccc1)[C@H]2c1ccoc1,-,-6.18
CCOc1ccccc1NC(=O)c1nc(S(=O)(=O)Cc2cccc(C)c2)ncc1Cl,-,-
Cc1cccc(NC(=O)CCCc2ccccc2)c1,.,-
CCc1cc2c(C)cc(=O)oc2cc1OC(=O)C1CCCN1C(=O)OC(C)(C)C (centres undefined),-,-6
Cc1cc(NS(=O)(=O)c2ccc(Nc3nc(-c4sc(NC(=O)c5ccccc5)nc4C)cs3)cc2)no1,-,-13
Cc1nc2cc(NCc3nc4ccccc4n3Cc3ccccc3)ccc2n1C,.,-
O=C(c1ccc(COc2ccccc2Cl)o1)N1CCN(c2ccccc2)CC1,-,-6
C(=N\Nc1nc(N2CCCCCC2)nc(N2CCCCCC2)n1)/c1ccccc1,-,-5.8
CCc1ccc(C2c3[nH]c4ccccc4c3CCN2C(=O)c2cc(C)nn2C)cc1 (centres undefined),.,-
SMILES,KCNQ2 enhance,KCNQ2 block
Cc1nnc(NC(=O)CSc2nnc(CC(=O)Nc3ccccc3C)n2C)s1,.,-
Cc1nonc1OCCNCc1c(C(=O)N2CCCCCCC2)nc2ccc(Cl)cn12,.,-
c1ccc(-c2nccc3ccccc23)cc1,-,-
CC1Cc2cccc3c(O)c(C(=O)c4nn[nH]n4)c(=O)n1c23 (centres undefined),-,-
COc1ccccc1NC(=O)C(C)OC(=O)C1CC(=O)N(c2ccc3c(c2)OCCO3)C1 (centres undefined),.,-
O=C(c1cccn2c(=O)c3ccc(Cl)cc3nc12)N1CCN(Cc2ccc3c(c2)OCO3)CC1,-,-5.8
CCCCN1C(=O)C2Cc3c([nH]c4ccccc34)CN2C1=S (centres undefined),-,-5.56
O=C(COC(=O)c1ccco1)NCc1ccc(F)cc1,-,-
CSCC(=O)NC1CCCc2c1cnn2-c1ccc(C)c(C)c1 (centres undefined),-,-
O=C(Oc1c(-c2ccccc2)oc2ccccc2c1=O)c1ccccc1,.,-
O=C(NCc1nc2ccccc2[nH]1)C1=C[C@H](C2CC2)C[C@H](OCc2ccc(CO)cc2)O1,-,-
O=C1CSC(c2ccccc2F)N1CCN1CCCCC1 (centres undefined),-,-
CCNC(=S)N1CCN(Cc2ccc3c(c2)OCO3)CC1,-,-
CCC(=O)Nc1ccc(NC(=O)c2cccc3c(Br)cccc23)cc1,-,-
Cn1cccc1Cc1nnc(SCC(=O)NCc2ccccc2Cl)n1-c1ccc(F)cc1,-,-7.22
Cc1ccccc1Nc1nc(N)nc(COC(=O)CC2CC3CCC2C3)n1 (centres undefined),20,-
CC(C)CNC(=O)c1oc2ccccc2c1COc1ccccc1,-,-6.38
C=CCNC(=O)C1(c2ccccc2)CC1(Cl)Cl (centres undefined),.,-
CO/N=C(\Cn1ncc(N2CCCC2)c(Br)c1=O)c1ccc(Cl)cc1,.,-
COc1coc(C(O)CN)cc1=O (centres undefined),-,-
COc1ccc(/C=N/NC(=O)c2ccccc2OCc2ccccc2)c(OC)c1,-,-6.8
CCOC(=O)N1CCN(C(=O)c2cccc(N3C(=O)NC4CC3(C)Oc3ccccc34)c2)CC1 (centres undefined),-,-
COc1cccc(CNc2ccc(C)c(Cl)c2)c1,-,-
COc1ccccc1NS(=O)(=O)c1ccc(-c2cnc(C3CC3)o2)cc1,.,-
Cc1ccc(NC(=O)CN(C)CC(=O)NC2CCCc3ccccc32)cc1 (centres undefined),.,-
SMILES,KCNQ2 enhance,KCNQ2 block
C/C(=N\Nc1nc2ccccc2[nH]1)c1ccc(Cl)s1,13,-
COc1ccccc1CNC(=O)Cc1c[nH]c2ccccc12,.,-
CCOC(=O)c1c(C)n(-c2ccc(C)cc2)c2ccc(OCC(O)CNCC3CCCO3)cc12 (centres undefined),-,-6.3
C/C(=N\OCC(=O)OCC(=O)NC(=O)c1ccc(OC(F)F)cc1)c1ccc2c(c1)OCO2,-,-
O=C(COC(=O)C1CCN(c2ccc(C(F)(F)F)cn2)CC1)c1ccccc1Cl,.,-
Cc1nn(C(C)(C)C)c(OC(=O)C2CCCC2)c1S(=O)(=O)c1ccccc1,-,-5.96
CCOc1ccc(Nc2nc(N)nc(CCl)n2)cc1,-,-
COc1ccc(N=C2S/C(=C\c3ccc(Cl)c([N+](=O)[O-])c3)C(=O)N2CCN(C)C)cc1,-,-5.63
Cc1ccc(C)c(C(=O)Cn2c(NCCO)nc3ccccc32)c1,-,-
Cc1ccccc1NS(=O)(=O)c1c(C(=O)N2CCCCCC2)c(C)n(C)c1C,-,-
C[C@@H]1CC=C[C@H]2[C@H]1C(=O)N(Cc1ccccc1)[C@H]2c1ccoc1,.,-
Cc1cccc(NS(=O)(=O)c2ccc(C(=O)N3CCN(c4ccccc4O)CC3)cc2)c1C,.,-
COCC(=O)N1CCC(Oc2ccc(C(=O)N(C)Cc3nccs3)cc2)CC1,.,-
COC(=O)c1ccccc1NC(=O)c1ccc(COc2cccc3ccccc23)o1,-,-6.5
C=C(C)CNC(=S)N/N=C/C1=CCC2CC1C2(C)C (centres undefined),-,-
CCc1cc2cc(C(=O)N3CCN(c4ccccc4)CC3)sc2s1,.,-
CC1CCCN(C(C(=O)Nc2ccc3c(c2)OCCO3)c2ccccc2)C1 (centres undefined),.,-
CCOC(=O)c1c(-c2ccccc2)oc2ccc(OCC)cc12,.,-
COc1ccccc1C1CCN(C(=O)c2ccc(C(C)(C)C)cc2)CC1,-,-6.5
